Measurements reported in PubChem BioAssay (NCI).
Compounds without any hit were thinned out: in the full panel of roughly 83,000, 20% have a hit.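 Percent growth is the endpoint: 0 to 100 indicates growth inhibition (40 means 60% inhibition), 0 means no net growth, and negative values indicate cell death.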 A number with no mark means an inactive call. Activity calls are given as the source filed them. Rule for the calls: active = growth percent below 10; inactive = the rest.

Experiments:
Test in all cases: NCI-60 one-dose screen, 48 h (100 = growth as untreated, 0 = no growth, -100 = all killed)
Conditions in all cases: 10 µM
[1] = tested on: HT29 colon
[2] = tested on: SNB-75 CNS
[3] = tested on: SNB-19 CNS
[4] = tested on: U251 CNS
[5] = tested on: PC-3 prostate
[6] = tested on: SK-MEL-5 melanoma
[7] = tested on: UACC-62 melanoma
[8] = tested on: LOX IMVI melanoma
[9] = tested on: SK-MEL-28 melanoma
[10] = tested on: SK-MEL-2 melanoma

SMILES: ClCCOCCn1cnc2c(Cl)nc(Cl)nc21
- growth [1]: 36.6%
- growth [2]: 57.1%
- growth [3]: 88.2%
- growth [4]: 67.3%
- growth [5]: 35.2%
- growth [6]: 52.3%
- growth [7]: 45.1%
- growth [8]: -13.9% (active)
- growth [9]: 72.8%
- growth [10]: 67.6%

SMILES: Cc1cc(Cc2cc(C)c(O)c(C)c2)cc(C)c1O
- growth [1]: 88.1%
- growth [2]: 48%
- growth [3]: 66.6%
- growth [4]: 49.6%
- growth [5]: 75.1%
- growth [6]: 38.9%
- growth [7]: 53.2%
- growth [8]: 43.5%
- growth [9]: 70%
- growth [10]: 6.12% (active)

SMILES: CN(C)c1ccc(N=C2C=CC(=O)c3ccccc32)cc1
- growth [1]: 61.4%
- growth [2]: 84.7%
- growth [3]: 70.7%
- growth [4]: 87.5%
- growth [5]: 65.2%
- growth [6]: -56.1% (active)
- growth [7]: 22.5%
- growth [8]: 40.9%
- growth [9]: 73.6%
- growth [10]: 64.9%

SMILES: Cc1ccc(NC(=O)Nc2cccnc2)cc1NC(=O)Nc1cccnc1
- growth [1]: 89.6%
- growth [2]: 95.9%
- growth [3]: 94%
- growth [4]: 79%
- growth [5]: 43.4%
- growth [6]: 64.3%
- growth [7]: 75.7%
- growth [8]: 96.6%
- growth [9]: 98.8%
- growth [10]: 83%

SMILES: N#Cc1ncc(Br)c(NC2CCCCCC2)n1
- growth [1]: 120%
- growth [2]: 83.8%
- growth [3]: 91.5%
- growth [4]: 92%
- growth [5]: 92.5%
- growth [6]: 103%
- growth [7]: 95.5%
- growth [8]: 101%
- growth [9]: 104%
- growth [10]: 104%

SMILES: CCCCCCCC(C)NCCO (stereo not given)
- growth [1]: 103%
- growth [2]: 99.4%
- growth [3]: 109%
- growth [4]: 108%
- growth [5]: 105%
- growth [6]: 101%
- growth [7]: 113%
- growth [8]: 92.8%
- growth [9]: 112%
- growth [10]: 106%

SMILES: CC(=O)c1nc2ccccc2n1CCN1CCN(C)CC1
- growth [1]: -3.6% (active)
- growth [2]: 6.87% (active)
- growth [3]: 73.7%
- growth [4]: 28.4%
- growth [5]: 33.4%
- growth [6]: 38.5%
- growth [7]: 50.7%
- growth [8]: 36.7%
- growth [9]: 48%
- growth [10]: 25.4%

SMILES: Cc1cc(=O)[nH]c(N/N=C/c2ccccc2O)n1
- growth [1]: 46.1%
- growth [2]: 89%
- growth [3]: 76.9%
- growth [4]: 45.9%
- growth [5]: 67.4%
- growth [6]: 90.8%
- growth [7]: 92.3%
- growth [8]: 59.5%
- growth [9]: 86.3%
- growth [10]: 73.9%

SMILES: COc1cc(/C=C\c2cc(OC)c(OC)c(OC)c2)cc(NS(=O)(=O)c2ccc(Cl)cc2)c1OC
- growth [1]: 5.17% (active)
- growth [2]: 49.1%
- growth [3]: 58.4%
- growth [4]: 20.5%
- growth [5]: 13.7%
- growth [6]: 24.3%
- growth [7]: 39.3%
- growth [8]: 35.8%
- growth [9]: 70.8%
- growth [10]: 17.8%

SMILES: COc1ccc2c(c1)O/C(=C\c1ccc([N+](=O)[O-])o1)C2=O
- growth [1]: -33.1% (active)
- growth [2]: 58.7%
- growth [3]: 59.7%
- growth [4]: 9.08% (active)
- growth [5]: -2.47% (active)
- growth [6]: 13%
- growth [7]: -37.6% (active)
- growth [8]: -64.7% (active)
- growth [9]: 41.9%
- growth [10]: -39.4% (active)

SMILES: C#Cc1ccc(-n2c(/C=C/c3ccc(O)cc3)nc3ncccc3c2=O)cc1
- growth [1]: 109%
- growth [2]: -1.11% (active)
- growth [3]: 82%
- growth [4]: 62.5%
- growth [5]: 65.3%
- growth [6]: 22.3%
- growth [7]: 29.1%
- growth [8]: 55.5%
- growth [9]: 51.7%
- growth [10]: 19.9%

SMILES: O=C(Nc1ccncc1)C(=O)c1cn(S(=O)(=O)c2cccc3ccccc23)c2ccccc12
- growth [1]: 42.7%
- growth [2]: 76.5%
- growth [3]: 80.5%
- growth [4]: 80.7%
- growth [5]: 68.5%
- growth [6]: 68%
- growth [7]: 63.7%
- growth [8]: 61.5%
- growth [9]: 95.3%
- growth [10]: 68.2%

SMILES: O=C(O)c1ccc(Cl)cc1Nc1ccc(F)cc1
- growth [1]: 101%
- growth [2]: 83.6%
- growth [3]: 87.1%
- growth [4]: 52.3%
- growth [5]: 83.9%
- growth [6]: 102%
- growth [7]: 92.4%
- growth [8]: 43.1%
- growth [9]: 86.2%
- growth [10]: 93.4%

SMILES: CC[C@H]1CCC/C=C/[C@@H]2C[C@H](O)C[C@H]2[C@H](O)/C=C/C(=O)O1
- growth [1]: -56.8% (active)
- growth [2]: 27.5%
- growth [3]: 29.7%
- growth [4]: 15.7%
- growth [5]: 13.6%
- growth [6]: -99.6% (active)
- growth [7]: -0.469% (active)
- growth [8]: -93.5% (active)
- growth [9]: -0.327% (active)
- growth [10]: -48.1% (active)

SMILES: CN(C)CCNC(=O)c1cccn2c(=O)c3cc4ccccc4cc3nc12
- growth [1]: -60.7% (active)
- growth [2]: -72.7% (active)
- growth [3]: 17.6%
- growth [4]: -11.1% (active)
- growth [5]: -16.6% (active)
- growth [6]: -20.3% (active)
- growth [7]: -56% (active)
- growth [8]: 1.07% (active)
- growth [9]: -25.8% (active)
- growth [10]: -65.9% (active)

SMILES: ClC(Cl)(Cl)c1nc2nccnc2[nH]1
- growth [1]: 102%
- growth [2]: 83.4%
- growth [3]: 102%
- growth [4]: 104%
- growth [5]: 102%
- growth [6]: 113%
- growth [7]: 107%
- growth [8]: 102%
- growth [9]: 110%
- growth [10]: 109%

SMILES: CCCC#CCN(CC)CC
- growth [1]: 104%
- growth [2]: 97.1%
- growth [3]: 100%
- growth [4]: 91.2%
- growth [5]: 86%
- growth [6]: 104%
- growth [7]: 99.1%
- growth [8]: 102%
- growth [9]: 108%
- growth [10]: 114%

SMILES: O=C(N/N=C/c1ccccc1O)C(O)(c1ccccc1)c1ccccc1
- growth [1]: 49.7%
- growth [2]: 68.8%
- growth [3]: 66%
- growth [4]: 45.9%
- growth [5]: 55.5%
- growth [6]: 62.1%
- growth [7]: 51.9%
- growth [8]: 25.7%
- growth [9]: 69.7%
- growth [10]: 107%

SMILES: CCOC1(OCC)OC(c2ccccc2)=C(C#N)C(/C=C\c2ccccc2)C1(OCC)OCC (stereo not given)
- growth [1]: 69.6%
- growth [2]: 86.6%
- growth [3]: 89.8%
- growth [4]: 77.4%
- growth [5]: 54.9%
- growth [6]: 95.5%
- growth [7]: 80.1%
- growth [8]: 79%
- growth [9]: 99.8%
- growth [10]: 95.3%

SMILES: O=C(Nc1ccc(CN2CCc3nc4cc(O)c(O)cc4cc32)cc1)c1ccc(Cl)c(Cl)c1
- growth [1]: 109%
- growth [2]: 89.2%
- growth [3]: 96.7%
- growth [4]: 105%
- growth [5]: 101%
- growth [6]: 90.7%
- growth [7]: 97%
- growth [8]: 104%
- growth [9]: 96.8%
- growth [10]: 105%

SMILES: O=C(O)CN1C(=O)c2cccc3cccc(c23)C1=O
- growth [1]: 100%
- growth [2]: 89.4%
- growth [3]: 99.2%
- growth [4]: 97.4%
- growth [5]: 104%
- growth [6]: 106%
- growth [7]: 100%
- growth [8]: 98.6%
- growth [9]: 109%
- growth [10]: 111%

SMILES: O=C(Nc1cccc(Cl)c1)Nc1nccs1
- growth [1]: 94.4%
- growth [2]: 91.6%
- growth [3]: 83.4%
- growth [4]: 94.1%
- growth [5]: 94.5%
- growth [6]: 89.7%
- growth [7]: 79.8%
- growth [8]: 94.1%
- growth [9]: 103%
- growth [10]: 97.2%

SMILES: COc1ccc2c(c1)C(=O)c1c-2c(OCCN2CCCCC2)nc2ccc(OC)cc12
- growth [1]: 1.76% (active)
- growth [2]: 20.8%
- growth [3]: 32.3%
- growth [4]: 12%
- growth [5]: 43.3%
- growth [6]: 22.1%
- growth [7]: 20.6%
- growth [8]: -52.9% (active)
- growth [9]: 72.3%
- growth [10]: 7.82% (active)

SMILES: Nc1c(C(=O)Nc2ccccc2)sc2nc3c(cc12)C(O)CCC3 (stereo not given)
- growth [1]: 6.61% (active)
- growth [2]: 36.6%
- growth [3]: 58.6%
- growth [4]: 23.9%
- growth [5]: 31.8%
- growth [6]: 42.4%
- growth [7]: 55.4%
- growth [8]: 47.5%
- growth [9]: 62.6%
- growth [10]: 37.8%

SMILES: COc1ccc(-c2nc3sc(C4CC4)nn3c2/C=C2/C(=O)Nc3ccc(OC)cc32)cc1
- growth [1]: 73.2%
- growth [2]: -2.41% (active)
- growth [3]: 66.8%
- growth [4]: 72.8%
- growth [5]: 58.1%
- growth [6]: 52.8%
- growth [7]: 44%
- growth [8]: 52.1%
- growth [9]: 24.9%
- growth [10]: 49.6%

SMILES: COc1cc(Cl)cc(-c2nn(-c3cccc(NC(=O)Nc4ccc(Cl)c(Cl)c4)c3)cc2-c2ccncc2)c1
- growth [1]: 7.39% (active)
- growth [2]: 16.2%
- growth [3]: 17.8%
- growth [4]: 3.01% (active)
- growth [5]: -5.03% (active)
- growth [6]: 3.51% (active)
- growth [7]: 4.38% (active)
- growth [8]: 9.24% (active)
- growth [9]: 23.2%
- growth [10]: -32.1% (active)

SMILES: COc1ccc(-c2cc(/C=C3\C(=O)Nc4ccc(OC)cc43)[nH]n2)cc1
- growth [1]: 3.87% (active)
- growth [2]: -18.7% (active)
- growth [3]: 62.1%
- growth [4]: 37.8%
- growth [5]: 15.8%
- growth [6]: 31%
- growth [7]: 39.4%
- growth [8]: 40.3%
- growth [9]: 57%
- growth [10]: 23.4%

SMILES: CC(=O)C1CCC2C3CC(F)C4=CC(=O)CCC4(C)C3C(O)CC12C (stereo not given)
- growth [1]: 101%
- growth [2]: 103%
- growth [3]: 109%
- growth [4]: 104%
- growth [5]: 90.6%
- growth [6]: 102%
- growth [7]: 103%
- growth [8]: 101%
- growth [9]: 112%
- growth [10]: 137%
